Screening results as filed in PubChem BioAssay.
A selection: hits, their analogues and other compounds. The true share with any hit is near 3.2%.
USP1-UAF1 inh – inhibitors of human USP1/UAF1 deubiquitinase. Potency, µM (highest dose often 57.1 µM), for the others: at the highest dose activity change, negative = inhibition, actives largely listed as inhibitors. 0.23% of 390,000 active. AID 743255. recombinant USP1/UAF1, Ub-Rhodamine cleavage fluorescence. O94782; further: potency means the concentration at half of the fitted maximal effect; nearly all actives have a fitted effect of over 60% in size
Target sequence (O94782 whole entry, looked up): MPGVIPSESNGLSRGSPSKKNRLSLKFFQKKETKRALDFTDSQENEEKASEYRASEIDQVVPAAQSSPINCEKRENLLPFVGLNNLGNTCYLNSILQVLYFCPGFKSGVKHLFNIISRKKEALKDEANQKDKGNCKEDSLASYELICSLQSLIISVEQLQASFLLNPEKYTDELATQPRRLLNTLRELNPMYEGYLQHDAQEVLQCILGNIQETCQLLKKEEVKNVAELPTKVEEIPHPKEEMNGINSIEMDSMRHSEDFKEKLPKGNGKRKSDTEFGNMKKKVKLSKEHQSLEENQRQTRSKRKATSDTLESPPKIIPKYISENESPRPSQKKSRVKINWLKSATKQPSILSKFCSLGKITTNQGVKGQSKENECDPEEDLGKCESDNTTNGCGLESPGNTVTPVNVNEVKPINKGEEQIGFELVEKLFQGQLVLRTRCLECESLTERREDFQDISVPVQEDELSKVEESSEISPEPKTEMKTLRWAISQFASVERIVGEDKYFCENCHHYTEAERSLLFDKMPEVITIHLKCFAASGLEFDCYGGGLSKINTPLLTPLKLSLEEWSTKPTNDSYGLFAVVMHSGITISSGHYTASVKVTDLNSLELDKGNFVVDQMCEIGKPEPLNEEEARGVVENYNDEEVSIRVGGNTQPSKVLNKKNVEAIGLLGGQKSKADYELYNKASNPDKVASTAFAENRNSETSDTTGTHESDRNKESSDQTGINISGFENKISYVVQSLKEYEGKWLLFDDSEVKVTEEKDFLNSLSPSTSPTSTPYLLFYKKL
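1 nM enzyme complex + cpd, 15 min RT; start with Ub-Rho 150nM final; kinetic fluorescence ex 480/em 540, 6 reads q60 s. Buffer 50mM HEPES pH 7.8, 0.5mM EDTA, 0.1 mg/ml BSA, 1mM TCEP, 0.01% Tween-20.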
PLK1 PBD inh – PLK1 (human) polo-box domain binding inhibition; Plk1 PBD binding of FITC phosphopeptide, fluorescence polarization; Potency, µM, inactives show max response, negative = inhibition, hits mostly inhibitors; 2.8% of 360,000 active; P53350; further: potency means the concentration at half of the fitted maximal effect; series mostly up to about 57 µM; nearly all actives have a fitted effect of over 65% in size
GALK inhibitor – inhibitors of human galactokinase. Purified GALK, Kinase-Glo residual ATP luminescence. Potency, µM (highest dose often 57.5 µM), inactives show at the highest dose activity change, negative = inhibition, usual class: inhibitors. 0.007% of 270,000 active. AID 1868; further: potency means the concentration at half of the fitted maximal effect
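Compounds were pin-transferred into ATP buffer (35 uM final), then GALK plus galactose (5 nM, 100 uM final) was added. After 1 h at room temperature, Kinase-Glo Plus was added and luminescence read after 10 min.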
FBPA coupling cs – counter-screen for Giardia aldolase inhibitors: coupling enzyme system; 0.67% of 290,000 active; activity change, negative = inhibition, % at 58.2 µM, hits read low; coupling enzyme system counterscreen, AmpLite Red fluorescence; AID 2472; in the data active means activity change below about -30%
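Activity here indicates interference with the coupling reaction, not aldolase inhibition. Compounds at 57.5 uM final met coupling enzymes for 10 min at RT; substrate and AmpLite Red detection followed, with a 525/598 nm fluorescence read after 20 min.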
VDR inhibitor – inhibitors of human vitamin D receptor; P11473; Potency, µM, for the others: max response, negative = inhibition, actives largely listed as inhibitors; 0.93% of 400,000 active; AID 504847; VDR-SRC2-3 peptide fluorescence polarization, 2 h; further: potency means the concentration at half of the fitted maximal effect
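Inhibition of the VDR/SRC2-3 peptide interaction is quantified by fluorescence polarization. Compounds (23 nl, pintool) incubate with the reagents for 2 hours at ambient room temperature.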
USP2a block – blocks human ubiquitin-specific protease USP2a; Potency, µM (top dose mostly 38.3 µM), inactives show top-dose activity change, negative = inhibition, actives largely listed as inhibitors; USP2 core, Ub-CHOP2 coupled fluorogenic reporter, 485/531; O75604; AID 463254; 0.01% of 330,000 active;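 further: potency means the concentration at half of the fitted maximal effect; plate controls were DMSO wells for no effect and full inhibition by NEM control for full effect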
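USP2 core (10nM final) preincubated 30min RT with compound in 20mM Tris-HCl pH 8.0, 2mM CaCl2, 2mM beta-mercaptoethanol, 0.05% CHAPS; 25nM Ub-CHOP2 plus 25nM reporter substrate added, fluorescence (Ex485/Em531) read after 60min.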
TbPYK inh – Trypanosoma brucei pyruvate kinase inhibition, cherry-pick confirmation. Potency, µM (highest dose often 76.9 µM), inactives show at the top dose activity change, negative = inhibition, actives largely listed as inhibitors. shares compounds with PLK1 PBD inh. recombinant TbPYK, Kinase-Glo ATP luminescence. 67% of 890 active; further: potency means the concentration at half of the fitted maximal effect; nearly all actives have a fitted effect of over 70% in size
TbPYK orthogonal – inhibits T. brucei pyruvate kinase in orthogonal ADP-Glo assay. recombinant TbPYK, ADP-Glo luminescence, 60 min. shares compounds with PLK1 PBD inh. 62% of 890 active. Potency, µM (highest dose often 76.9 µM), for the others: top-dose activity change, negative = inhibition, usual class: inhibitors; further: potency means the concentration at half of the fitted maximal effect; nearly all actives have a fitted effect of over 75% in size
Starred values were filed as active, the others as inactive; ? = inconclusive; . = not tested or not shown. Unless noted, the call rests on the fitted dose curve; in most records, active means well fitted curve in the direction sought with a large enough effect; inconclusive means small, poorly fitted or top-dose-only effect, or another doubt; inactive means no such curve, though single readings can be large; an effect the other way counts as inactive or inconclusive. Unless noted, on the % scale 0 is the no-effect control and ±100 the full control effect.

SMILES	USP1-UAF1 inh	PLK1 PBD inh	GALK inhibitor	FBPA coupling cs	VDR inhibitor	USP2a block	TbPYK inh	TbPYK orthogonal
CC(C)C1Nc2ccc(C(=O)O)cc2C2C=CCC21 (stereo unspecified)	-23%	?	-2%	-5	?	16%	?	?
Cc1ccccc1NC(=O)c1sc2nc(N3CCOCC3)c3c(c2c1N)CCCC3	-12%	?	6%	.	7%	0%	?	4µM*
CN(CC(=O)Nc1cccc(F)c1)C(=O)c1cn2ccccc2n1	-22%	-12%	.	.	11%	5%	.	.
Cc1csc(SCC(=O)Nc2cc(S(=O)(=O)N3CCCC3)ccc2Cl)n1	-9%	1%	-4%	2	10%	-1%	.	.
CCOc1ccccc1N1CCN(C(=O)CNC(=O)c2sc3ccccc3c2Cl)CC1	-19%	1%	-3%	-1	-1%	1%	.	.
O=c1oc2ccccc2c(N2CCCC2)c1CN1CCCC1	-1%	0%	0%	3	-1%	-1%	.	.
CC(=O)Nc1cccc(C(=O)/C=C/c2ccc(/C=C/C(=O)c3cccc(NC(C)=O)c3)cc2)c1	.	.	0%	3	.	0%	.	.
COc1cc(N2C(=O)C=CC2=O)ccc1N1C(=O)C=CC1=O	-15%	2.4µM*	.	.	?	.	1.1µM*	1.8µM*
CSc1nc(-c2ccc(Cl)cc2)c(C#N)c(=O)[nH]1	-6%	-3%	9%	8	-14%	0%	.	.
c1cncc(Nc2nc(-c3cccs3)cs2)c1	-10%	19µM*	0%	-8	?	0%	-21%	?
CCOC(=O)c1nc(NCc2cccnc2)c2ccccc2n1	-8%	-8%	-2%	0	5%	1%	.	.
CN(C)c1ccc(/C=N/NC(=O)C2COc3ccccc3O2)o1 (stereo unspecified)	-18%	-15%	2%	-9	-18%	3%	?	35µM*
CCOC(=O)c1ccc(NC(=O)c2sc3nc(N4CCOCC4)c4c(c3c2N)CCCC4)cc1	1%	-18%	-5%	.	1%	-2%	?	?
CCOC(=O)c1ccc(N2CSC3=C(C#N)C(c4cccs4)CC(=O)N3C2)cc1 (stereo unspecified)	-11%	-22%	2%	-6	89µM*	-2%	?	?
Cc1[nH]cnc1C(=O)N/N=C/c1c(Cl)cccc1Cl	-22%	1%	20%	-1	-16%	0%	20µM*	12%
C/C(Cn1nc([N+](=O)[O-])cc1C)=N\NC(=O)COc1c(Cl)cc(Cl)cc1Cl	-8%	-9%	1%	1	-7%	-1%	2%	-3%
Cc1ccc(Nc2nnc(SCC(=O)Nc3ncc(S(=O)(=O)c4ccc([N+](=O)[O-])cc4)s3)s2)cc1	-8%	-7%	1%	6	-6%	2%	.	.
COc1cc(/C=N/N=C2/NC(=O)C(CC(=O)O)S2)ccc1OCc1ccc(Cl)cc1 (stereo unspecified)	-20%	-23%	-1%	5	-26%	3%	16µM*	35µM*
CS(=O)(=O)c1sc2nc(-c3cccs3)cc(-c3ccccc3)c2c1N	-17%	8.4µM*	-4%	1	?	3%	?	35µM*
CC1CCN(C(=S)NC(=O)c2cccs2)CC1	-13%	-1%	0%	-1	7%	0%	?	14µM*
O=C1CSC(=S)N1N=Cc1c(O)ccc2ccccc12	-25%	-10%	.	.	?	.	?	16µM*
CCCNC(=O)C1(C)CCN(Cc2ccc(C(=O)OCC)cc2)C1 (stereo unspecified)	.	-11%	.	.	.	.	.	.
Cn1cccc1C(=O)C(=O)Nc1cc(Cl)cc(Cl)c1	-8%	3µM*	4%	-1	?	1%	-2%	3%
Cc1ccc(N(CC(=O)Nc2cccc(Cl)c2C)S(=O)(=O)c2c(C)noc2C)cc1	?	.	.	.	-15%	.	.	.
O=C1/C(=C/c2cccnc2)CC/C1=C\c1cccnc1	-19%	-12%	4%	1	-5%	1%	.	.
SMILES	USP1-UAF1 inh	PLK1 PBD inh	GALK inhibitor	FBPA coupling cs	VDR inhibitor	USP2a block	TbPYK inh	TbPYK orthogonal
CCC1=Nc2cc(C(=O)NC(C)c3ccccc3)ccc2Sc2ccc(Cl)cc21 (stereo unspecified)	-14%	.	.	.	-4%	.	.	.
COc1cc(N=c2ssnc2Cl)cc(OC)c1	-21%	1.7µM*	-1%	-12	20µM*	0%	4µM*	5µM*
CSc1nc(Nc2ccc(Cl)cc2)c(C#N)c(=O)[nH]1	-11%	-3%	-4%	6	-2%	-1%	.	.
CCOCC(=O)Nc1ccc(S(=O)(=O)Nc2nccs2)cc1	-7%	-4%	-1%	-1	4%	6%	.	.
CCOCCCNC1=C(Cl)C(=O)c2ccccc2C1=O	?	21µM*	4%	-24	?	0%	?	?
COCC(C)n1c(COc2ccccc2F)nnc1SCC(=O)Nc1oc(C)c2c(C)n[nH]c(=O)c12 (stereo unspecified)	-19%	-20%	.	.	-4%	1%	20µM*	18µM*
CC12CCC(C(=O)O)(C/C1=N\O)C2(C)C (stereo unspecified)	-8%	-6%	-3%	-2	5%	3%	.	.
COc1ccc2nc(Nc3sc4c(c3C(N)=O)CCCC4)sc2c1	-14%	?	-2%	3	?	-4%	6.3µM*	7.9µM*
COc1ccc(NC(=O)c2cc(S(=O)(=O)N3CCOCC3)ccc2OC)cc1	3%	.	.	.	4%	.	.	.
CCN1C(=O)/C(=C2/C=Cc3cc(C)ccc3N2CC)N(C)C1=S	-25%	0%	7%	-6	1%	-2%	35µM*	-26%
O=C(O)CCCn1c(=S)[nH]c2c(sc3ccc([N+](=O)[O-])cc32)c1=O	-7%	-15%	-7%	6	15%	1%	7.9µM*	4.5µM*
Cc1cc(N=Cc2c(O)ccc3cc(Br)ccc23)no1	-18%	5.3µM*	.	-14	-16%	2%	18µM*	7.1µM*
CC(Nc1ccc(N2CCOCC2)cc1)C(=O)N1c2ccccc2CC1C (stereo unspecified)	-8%	0%	.	-26	-11%	-1%	3.2µM*	7.1µM*
CC(C)C(=O)NC(NC1CCS(=O)(=O)C1)C(Cl)(Cl)Cl (stereo unspecified)	6%	-1%	1%	0	-9%	-1%	.	.
